Assay results from PubChem BioAssay (Tox21).
Results filed as inconclusive are left out. Active and inactive are the calls of the source. Calls come from the whole dose curve.

Tests used:
[1] = molecular target: Acetylcholinesterase (Homo sapiens) (UniProt P22303); assay: Acetylcholinesterase (AChE) small molecule antagonists: colormetric cell-based qHTS assay (AID 1347395); settings: SH-SY5Y cells AChE activity, colorimetric (Ellman); series mostly up to 115 µM; note: nearly all actives have a fitted effect of over 30% in size
Chain of Acetylcholinesterase (Homo sapiens) (P22303 whole entry, looked up): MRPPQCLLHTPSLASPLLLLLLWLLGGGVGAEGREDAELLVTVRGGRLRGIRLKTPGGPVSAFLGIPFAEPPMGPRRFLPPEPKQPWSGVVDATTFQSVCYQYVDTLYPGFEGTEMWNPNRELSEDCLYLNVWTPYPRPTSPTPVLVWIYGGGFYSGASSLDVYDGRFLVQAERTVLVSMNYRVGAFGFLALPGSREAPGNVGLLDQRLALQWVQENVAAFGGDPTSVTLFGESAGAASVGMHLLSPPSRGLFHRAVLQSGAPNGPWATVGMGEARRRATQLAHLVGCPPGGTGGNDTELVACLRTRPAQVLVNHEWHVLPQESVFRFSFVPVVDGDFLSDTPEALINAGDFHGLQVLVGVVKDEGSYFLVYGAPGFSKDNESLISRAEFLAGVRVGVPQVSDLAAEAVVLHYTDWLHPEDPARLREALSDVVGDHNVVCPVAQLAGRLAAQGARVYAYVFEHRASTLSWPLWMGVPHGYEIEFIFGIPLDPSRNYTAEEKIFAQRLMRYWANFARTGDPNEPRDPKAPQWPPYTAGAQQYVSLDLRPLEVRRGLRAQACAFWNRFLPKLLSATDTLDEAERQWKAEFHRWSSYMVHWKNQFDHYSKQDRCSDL
In short: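 SH-SY5Y cells attached overnight, exposed to compound 30 min at 37 C, then given DTNB/acetylthiocholine; after 90 min at 37 C, colorimetric thiocholine read gives cellular AChE activity.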

[2] = molecular target: Acetylcholinesterase (Homo sapiens) (UniProt P22303); assay: Acetylcholinesterase (AChE) small molecule antagonists: enzyme-based qHTS assay (AID 1347397); settings: Potency: AChE enzyme activity inhibition; outcome: AChE enzyme activity inhibition; series mostly up to 115 µM; note: nearly all actives have a fitted effect of over 55% in size
In short: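 Recombinant human AChE (50 mU/mL) preincubated with compound 30 min at room temperature; acetylthiocholine plus DTNB then added, and thiocholine formation read colorimetrically after 10 min at room temperature. DMSO served as vehicle control.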

[3] = molecular target: Acetylcholinesterase (Homo sapiens) (UniProt P22303); assay: Acetylcholinesterase (AChE) small molecule antagonists: fluorescence cell-based qHTS assay (AID 1347398); settings: SH-SY5Y cells; Potency: AChE activity; outcome: AChE activity; series mostly up to 115 µM; note: nearly all actives have a fitted effect of over 50% in size
In short: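 SH-SY5Y cells (2000/well), attached overnight, incubated with compound 30 min at 37 C. Acetylthiocholine plus Thiolite Green then added for 40 min at room temperature. Thiocholine fluorescence (Ex/Em 490/520 nm) reports cellular AChE activity.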

[4] = molecular target: Acetylcholinesterase (Homo sapiens) (UniProt P22303); assay: Acetylcholinesterase (AChE) small molecule antagonists: enzyme-based qHTS assay with human liver microsomes (AID 1347399); settings: Potency: qHTS inhibition; outcome: qHTS inhibition; series mostly up to 115 µM; note: nearly all actives have a fitted effect of over 60% in size
In short: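 Recombinant human AChE (50 mU/mL in the enzyme mix) and human liver microsomes (0.25 mg/mL final) were preincubated with compound and NADPH (0.25 mg/mL final) for 30 min at 37 C. Acetylthiocholine/DTNB was then added; thiocholine was read colorimetrically after 10 min at room temperature.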
% is set by controls: 0 for no effect and ±100 for the full control effect.

CCCCCCCOC(=O)c1ccc(O)cc1
inactive: Potency [1] | Potency [2] | Potency [3] | Potency [4]

CC(C)OC(=O)C(C(=O)OC(C)C)=C1SC=CS1
inactive: Potency [1] | Potency [2] | Potency [3] | Potency [4]

CCCCCOC(=O)CCC
inactive: Potency [1] | Potency [2] | Potency [3] | Potency [4]

BrCCOc1ccccc1
inactive: Potency [1] | Potency [2] | Potency [3] | Potency [4]

CC1=C(C(=O)O)N2C(=O)[C@@H](NC(=O)[C@H](N)C3=CCC=CC3)[C@H]2SC1
inactive: Potency [1] | Potency [2] | Potency [3] | Potency [4]

CC1=CC(=O)CC(C)(C)C1(O)/C=C/C(C)=C\C(=O)O (stereo not drawn)
inactive: Potency [1] | Potency [2] | Potency [3] | Potency [4]

CC(=O)Oc1ccc(C)cc1
inactive: Potency [1] | Potency [2] | Potency [3] | Potency [4]

CCn1cc(C(=O)O)c(=O)c2cc(F)c(N3CCNCC3)cc21
inactive: Potency [1] | Potency [2] | Potency [3] | Potency [4]

O=CCCCC=O
inactive: Potency [1] | Potency [2] | Potency [3] | Potency [4]

CC(C)(C)CC(C)(C)N
inactive: Potency [1] | Potency [2] | Potency [3] | Potency [4]

CCCCCCCCOc1ccc(C(=O)O)cc1
inactive: Potency [1] | Potency [2] | Potency [3] | Potency [4]

O=[N+]([O-])C(CO)(CO)CO
inactive: Potency [1] | Potency [2] | Potency [3] | Potency [4]

CC1=Nc2ccc3ccccc3c2C1(C)C
inactive: Potency [1] | Potency [2] | Potency [3] | Potency [4]

CC(=O)N[C@@H](CS)C(=O)O
inactive: Potency [1] | Potency [2] | Potency [3] | Potency [4]

C[C@H]1C[C@H]2[C@@H]3CCC4=CC(=O)C=C[C@]4(C)[C@@]3(F)[C@@H](O)C[C@]2(C)[C@@]1(O)C(=O)CO
inactive: Potency [1] | Potency [2] | Potency [3] | Potency [4]

C=C[Si](C)(C)Cl
inactive: activity, negative = inhibition [1] 1.82% [at 10.5 µM] | activity change, negative = inhibition [2] 0.136% [at 10.5 µM] | activity change, negative = inhibition [3] -9.61% [at 10.5 µM] | activity change, negative = inhibition [4] -5.99% [at 10.5 µM]

CCC(=O)OC/C=C/c1ccccc1
inactive: Potency [1] | Potency [2] | Potency [3] | Potency [4]

Cc1cn([C@H]2C=C[C@@H](CO)O2)c(=O)[nH]c1=O
inactive: Potency [1] | Potency [2] | Potency [3] | Potency [4]

CC(CCO)CCc1ccccc1 (stereo not drawn)
inactive: Potency [1] | Potency [2] | Potency [3] | Potency [4]

CN(C)Cc1ccccc1
inactive: Potency [1] | Potency [2] | Potency [3] | Potency [4]

S=c1nccc[nH]1
inactive: Potency [1] | Potency [2] | Potency [3] | Potency [4]

COCN(COC)c1nc(N(COC)COC)nc(N(COC)COC)n1
inactive: Potency [1] | Potency [2] | Potency [3] | Potency [4]

CC(C)(C)C(=O)C(Oc1ccc(Cl)cc1)n1ccnc1 (stereo not drawn)
inactive: Potency [1] | Potency [2] | Potency [3] | Potency [4]

O=C1Nc2cc(Cl)ccc2Oc2ccccc21
inactive: Potency [1] | Potency [2] | Potency [3] | Potency [4]

Cc1ccccc1C=O
inactive: Potency [1] | Potency [2] | Potency [3] | Potency [4]

CC/C=C1/OC(=O)c2ccccc21
inactive: Potency [1] | Potency [2] | Potency [3] | Potency [4]

CCCCCCCCCCCCCCCC(=O)O
inactive: Potency [1] | Potency [2] | Potency [3] | Potency [4]

Cc1cc(O)c(C)c(C)c1O
inactive: Potency [1] | Potency [2] | Potency [3] | Potency [4]

CC1=C(C=O)C(C)(C)CC=C1
inactive: Potency [1] | Potency [2] | Potency [3] | Potency [4]

O=Cc1cc2ccccc2o1
inactive: Potency [1] | Potency [2] | Potency [3] | Potency [4]

C=CCCCCCCCCC(=O)OCC
inactive: Potency [1] | Potency [2] | Potency [3] | Potency [4]

FC(F)(F)c1ccccc1-n1ccnc1
inactive: Potency [1] | Potency [2] | Potency [3] | Potency [4]

O=C1OCc2ccccc21
inactive: Potency [1] | Potency [2] | Potency [3] | Potency [4]

C1COCCO1
inactive: Potency [1] | Potency [2] | Potency [3] | Potency [4]

C1CNCCN1
inactive: outcome [1] | outcome [2] | outcome [3] | outcome [4]

CC(C)OC(=O)c1ccccc1
inactive: Potency [1] | Potency [2] | Potency [3] | Potency [4]

O=C(O)CCC(=O)c1ccc(-c2ccccc2)cc1
inactive: Potency [1] | Potency [2] | Potency [3] | Potency [4]

NNc1nc(-c2ccccc2)cs1
inactive: Potency [1] | Potency [2] | Potency [3] | Potency [4]

NC(N)=Nc1nc(CSCC/C(N)=N/S(N)(=O)=O)cs1
inactive: Potency [1] | Potency [2] | Potency [3] | Potency [4]

COc1ccc(C#N)cc1
inactive: Potency [1] | Potency [2] | Potency [3] | Potency [4]

CC(=O)Nc1ccccc1
inactive: Potency [1] | Potency [2] | Potency [3] | Potency [4]

CCC1CCC(CCC(=O)O)C1 (stereo not drawn)
inactive: Potency [1] | Potency [2] | Potency [3] | Potency [4]

CN1CCN(c2c(F)cc3c(=O)c(C(=O)O)cn4c3c2SCC4)CC1
inactive: Potency [1] | Potency [2] | Potency [3] | Potency [4]

CCC(C)n1ncn(-c2ccc(N3CCN(c4ccc(OC[C@H]5CO[C@](Cn6cncn6)(c6ccc(Cl)cc6Cl)O5)cc4)CC3)cc2)c1=O (stereo partly drawn)
inactive: Potency [1] | Potency [2] | Potency [3] | Potency [4]

O=C=Nc1ccc(Cl)c(Cl)c1
inactive: Potency [1] | Potency [2] | Potency [3] | Potency [4]

C[C@H]1C[C@@H]2[C@H]([C@@H](O)C[C@@]3(C)[C@H]2CC[C@]3(O)C(=O)CO)[C@@]2(C)C=CC(=O)C=C12
inactive: Potency [1] | Potency [2] | Potency [3] | Potency [4]

O=S(=O)(O)CCS
inactive: Potency [1] | Potency [2] | Potency [3] | Potency [4]

c1cnc2c(n1)CCCC2
inactive: Potency [1] | Potency [2] | Potency [3] | Potency [4]

CCCCC1CCC(=O)O1 (stereo not drawn)
inactive: Potency [1] | Potency [2] | Potency [3] | Potency [4]

CCC(=O)O
inactive: Potency [1] | Potency [2] | Potency [3] | Potency [4]

O=C1c2ccccc2C(=O)N1CCl
inactive: Potency [1] | Potency [2] | Potency [3] | Potency [4]

CNC(=O)[C@H]1O[C@@H](n2cnc3c(NCc4cc(Cl)ccc4OCc4cc(C)no4)ncnc32)[C@H](O)[C@@H]1N
inactive: Potency [1] | Potency [2] | Potency [3] | Potency [4]

C=C(C)c1cccc(C(=C)C)c1
inactive: Potency [1] | Potency [2] | Potency [3] | Potency [4]

COc1cc(S(N)(=O)=O)cc(C(=O)O)c1OC
inactive: Potency [1] | Potency [2] | Potency [3] | Potency [4]

CC(C)(C)NCC(O)COc1ccccc1OCC1CCCO1 (stereo not drawn)
inactive: Potency [1] | Potency [2] | Potency [3] | Potency [4]

CC(=O)Oc1ccc(C2(c3ccc(OC(C)=O)cc3)C(=O)Nc3ccccc32)cc1
inactive: Potency [1] | Potency [2] | Potency [3] | Potency [4]

O=C1CCC/C=C\CCCCCCCCCC1
inactive: Potency [1] | Potency [2] | Potency [3] | Potency [4]

CCCNC(=O)NS(=O)(=O)c1ccc(Cl)cc1
inactive: Potency [1] | Potency [2] | Potency [3] | Potency [4]

O=C(c1ccccc1)c1ccc(O)cc1
inactive: Potency [1] | Potency [2] | Potency [3] | Potency [4]

CCC(C)(C)c1ccc(CC(C)CN2C[C@@H](C)O[C@@H](C)C2)cc1 (stereo partly drawn)
inactive: Potency [1] | Potency [2] | Potency [3] | Potency [4]

O=C(c1ccccc1)C1(O)CCCCC1
inactive: Potency [1] | Potency [2] | Potency [3] | Potency [4]

Cc1ccnc2c1NC(=O)c1cccnc1N2C1CC1
inactive: Potency [1] | Potency [2] | Potency [3] | Potency [4]

O=C(O)c1ccc2cc(O)ccc2c1
inactive: Potency [1] | Potency [2] | Potency [3] | Potency [4]

C=CC(=O)OCC(O)COc1ccccc1 (stereo not drawn)
inactive: Potency [1] | Potency [2] | Potency [3] | Potency [4]

Cc1ncc(COP(=O)(O)O)c(C=O)c1O
inactive: Potency [1] | Potency [2] | Potency [3] | Potency [4]

CS(=O)(=O)c1ccc(Cl)cc1
inactive: Potency [1] | Potency [2] | Potency [3] | Potency [4]

COC(=O)CCCCCCCC(=O)OC
inactive: Potency [1] | Potency [2] | Potency [3] | Potency [4]

CO[C@@]1(NC(=O)CSC[C@@H](N)C(=O)O)C(=O)N2C(C(=O)O)=C(CSc3nnnn3C)CS[C@@H]21
inactive: Potency [1] | Potency [2] | Potency [3] | Potency [4]

CCNCCO
inactive: Potency [1] | Potency [2] | Potency [3] | Potency [4]

CCN1CCCC(OC(=O)C(c2ccccc2)c2ccccc2)C1 (stereo not drawn)
inactive: Potency [1] | Potency [2] | Potency [3] | Potency [4]

O=C1c2cccc(O)c2C(=O)c2c(O)cc(CO)cc21
inactive: Potency [1] | Potency [2] | Potency [3] | Potency [4]

CCCCC(CC)CN1C(=O)C2C3C=CC(C3)C2C1=O (stereo not drawn)
inactive: Potency [1] | Potency [2] | Potency [3] | Potency [4]

Cc1ccc([N+](=O)[O-])cc1S(=O)(=O)O
inactive: Potency [1] | Potency [2] | Potency [3] | Potency [4]

CCO[Si](CCC#N)(OCC)OCC
inactive: Potency [1] | Potency [2] | Potency [3] | Potency [4]

COc1cc(CNC(=O)CCCC/C=C/C(C)C)ccc1O
inactive: Potency [1] | Potency [2] | Potency [3] | Potency [4]

O=C1OC2(c3cc(Br)c(O)c(Br)c3Oc3c2cc(Br)c(O)c3Br)c2c(Cl)c(Cl)c(Cl)c(Cl)c21
inactive: Potency [1] | Potency [2] | Potency [3] | Potency [4]

CC1=CCC(C(C)(C)O)CC1 (stereo not drawn)
inactive: Potency [1] | Potency [2] | Potency [3] | Potency [4]

Oc1ccccc1C=NCc1ccccc1
inactive: Potency [1] | Potency [2] | Potency [3] | Potency [4]

CC(=O)c1ccc2ccc3ccccc3c2c1
inactive: Potency [1] | Potency [2] | Potency [3] | Potency [4]

CCCCCCO
inactive: Potency [1] | Potency [2] | Potency [3] | Potency [4]

Cc1ncc([N+](=O)[O-])n1CCO
inactive: Potency [1] | Potency [2] | Potency [3] | Potency [4]

Cn1cnc2c(=O)[nH]c(N)nc21
inactive: Potency [1] | Potency [2] | Potency [3] | Potency [4]
